Source: PubChem
This is one part of a sample in which hits are shown more often than they occur.
ERAP1 inh – inhibitors of human ERAP1 aminopeptidase | Q9NZ08 | inhibition, % at 10.7 µM | recombinant ERAP1, Leu-AMC fluorescence, 60 min | 340,000 tested, 0.15% active | AID 652197;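 active = mean replicate inhibition of at least 30%, or all replicates individually reaching that 30% level; inactive = mean below 30% and not every replicate reaching it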;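 also: 0% = neutral control wells and 100% = L-leucinethiol positive control wells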
PDI turbidity – blocks human protein disulfide isomerase activity; PDI insulin aggregation turbidity, A650, 90 min; inhibition, % at 10 µM; 350,000 tested, 0.052% active;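 active = mean inhibition across replicates of 30% or more, whatever share of single replicates reach that level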
HDAC3 inh – blocks human histone deacetylase 3 | O15379 | recombinant HDAC3, fluorogenic peptide/trypsin coupled, fluorescence | inhibition, % at 8.3 µM | 320,000 tested, 0.15% active | AID 2718; in the data active = inhibition above about 26%, passing the limit was not always enough
Target sequence (O15379 whole entry, looked up): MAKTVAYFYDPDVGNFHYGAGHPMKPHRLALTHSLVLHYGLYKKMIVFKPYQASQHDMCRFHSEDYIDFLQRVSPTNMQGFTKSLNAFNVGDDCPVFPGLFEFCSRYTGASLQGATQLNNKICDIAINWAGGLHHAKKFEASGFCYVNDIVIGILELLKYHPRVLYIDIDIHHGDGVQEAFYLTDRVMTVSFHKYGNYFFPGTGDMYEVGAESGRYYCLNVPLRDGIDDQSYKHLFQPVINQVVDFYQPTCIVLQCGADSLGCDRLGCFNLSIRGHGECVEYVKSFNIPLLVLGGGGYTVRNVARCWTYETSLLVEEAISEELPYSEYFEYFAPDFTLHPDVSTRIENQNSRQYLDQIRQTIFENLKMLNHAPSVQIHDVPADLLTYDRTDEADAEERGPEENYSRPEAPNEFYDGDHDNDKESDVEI
ERp5 inh – blocks human ERp5 reductase activity on insulin; inhibition, % at 9.99 µM; Q15084; 350,000 tested, 0.05% active; AID 651711; ERp5 insulin aggregation, absorbance 650 nm, 90 min;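 active = mean replicate inhibition above about 25%, with every replicate also reaching it, limit read from the data, passing the limit was not always enough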
SIRT5 inh – blocks human SIRT5 desuccinylation of peptide; Q9NXA8; Purified SirT5, succinyl-peptide AMC, trypsin-coupled fluorescence; inhibition, % at 15 µM; 330,000 tested, 1.1% active; AID 652115; in the data active = inhibition above about 15%
Active calls of the source: *; ? = inconclusive; . = no result given.

SMILES	ERAP1 inh	PDI turbidity	HDAC3 inh	ERp5 inh	SIRT5 inh
COc1ccc(S(=O)(=O)N(C)C[C@H]2OCCCC[C@@H](C)Oc3ccc(NS(=O)(=O)c4cn(C)cn4)cc3C(=O)N([C@@H](C)CO)C[C@H]2C)cc1	0.0	.	.	-0.1	16.0*
O=C(c1ccco1)N1CCCN(Cc2nc(-c3cccs3)no2)CC1	2.4	5.8	-0.3	?	21.1*
C[C@H]1CN([C@@H](C)CO)S(=O)(=O)c2ccc(C#Cc3ccc(F)cc3)cc2O[C@H]1CN(C)S(C)(=O)=O	-0.6	.	.	11.1	4.8
CC(C)NC(=O)N(C)C[C@@H]1Oc2ccc(NS(=O)(=O)c3cn(C)cn3)cc2CC(=O)N([C@@H](C)CO)C[C@@H]1C	0.5	.	.	-1.5	0.8
CCS(=O)(=O)C1=NN2C(=N)/C(=C\c3ccc(OC(=O)c4ccco4)c(Br)c3)C(=O)N=C2S1	.	.	39.2*	.	.
Cc1ccc(S(=O)(=O)N2CCOCC2)cc1NC(=O)COC(=O)c1n[nH]c(=O)c2ccccc12	14.6	1.3	4.3	-1.7	16.5*
COCCCn1c(C(=O)N2CCOCC2)cc2c(=O)n3ccccc3nc21	54.4*	-2.2	-120.3	2.4	-44.0
C[C@@H]1CN([C@@H](C)CO)C(=O)c2cc(NS(=O)(=O)c3ccc(F)cc3)ccc2O[C@@H](C)CCCCO[C@@H]1CN(C)C(=O)CCCN(C)C	6.7	.	.	0.4	-3.2
Cc1cc(Br)c(NC(=O)COC(=O)CC2CC3CCC2C3)c(Br)c1 (stereo not drawn)	0.9	4.7	5.3	-2.0	18.8*
O=C(O)c1ccc(NS(=O)(=O)c2ccc3c(c2)C2C=CCC2C(c2ccccc2F)N3)cc1 (stereo not drawn)	6.3	13.9	.	0.3	51.3*
Cc1noc(C)c1NC(=O)N(C)C[C@H]1OCCCC[C@@H](C)Oc2ccc(NC(=O)Nc3ccc(C(F)(F)F)cc3)cc2C(=O)N([C@H](C)CO)C[C@@H]1C	-1.8	.	.	-1.1	17.3*
COc1cc(OC)cc(C(=O)NCCCNC(=O)c2ccccn2)c1	-3.3	1.6	6.6	2.4	0.0
Cn1cc(/C=C/c2cc[n+](C)cc2)c2cc(F)ccc21	66.3*	9.2	10.6	14.4	11.3
COc1cccc(NC(=O)N2CC(=O)N3[C@H](C2)[C@@H](c2ccc(C#CCC4CCCC4)cc2)[C@@H]3CO)c1	-1.4	.	.	-3.4	21.5*
Cc1ccc(N(CC(=O)N2CCOCC2)S(C)(=O)=O)cc1Cl	-4.5	-2.2	5.4	-7.4	15.6*
COc1ccccc1C1CC(=O)Oc2cc(C)c(Cl)c(C)c21 (stereo not drawn)	.	-14.5	.	-2.1	-0.4
Cc1ccc(-c2nc3c(Cl)cc(C(F)(F)F)cn3c2Cc2ccccc2)cc1	4.7	.	.	1.8	15.2*
COc1ccc(NC(=O)Nc2ccc3c(c2)[C@@H]2C[C@@H](CC(=O)NC4CCCCC4)O[C@@H](CO)[C@@H]2O3)cc1	-0.4	.	.	-0.2	-1.7
CNC[C@@H]1OCCCC[C@@H](C)Oc2ccc(NC(=O)Nc3ccc(C(F)(F)F)cc3)cc2C(=O)N([C@H](C)CO)C[C@H]1C	.	.	.	-2.6	-5.1
O=C(Nc1ccccc1O)c1ccc(NS(=O)(=O)c2cccc3cccnc23)cc1	-0.9	.	102.7*	2.8	.
C[C@H]1CCCCO[C@H](CN(C)Cc2ccc(Cl)c(Cl)c2)[C@@H](C)CN([C@@H](C)CO)C(=O)c2cc(NC(=O)CCC(F)(F)F)ccc2O1	-1.1	.	.	1.0	15.2*
Cc1nc2ncccn2c1-c1csc(Nc2ccc(O)cc2)n1	12.7	53.2*	.	-6.0	0.0
O=C(C[C@@H]1CC[C@H]2[C@@H](COC[C@H](O)CN2CCC(F)(F)F)O1)N1CCC(Cc2ccccc2)CC1	0.2	.	.	3.4	17.0*
O=C(NCC[C@@H]1CC[C@@H](NS(=O)(=O)c2ccc(Cl)cc2)[C@H](CO)O1)c1ccccc1F	-0.5	.	.	5.3	18.2*
COc1cccc(-c2ccc([C@H]3[C@H]4CN(C(=O)C5CCC5)CC(=O)N4[C@H]3CO)cc2)c1	-1.6	.	.	23.6	3.0
SMILES	ERAP1 inh	PDI turbidity	HDAC3 inh	ERp5 inh	SIRT5 inh
O=C(C[C@H]1CC[C@@H]2[C@H](COC[C@@H](O)CN2Cc2ccc3c(c2)OCO3)O1)Nc1ccccc1	-0.1	.	.	1.2	-0.6
COc1ccccc1-c1ccc2c(c1)O[C@H](CN(C)C(=O)c1ccccc1)[C@H](C)CN([C@@H](C)CO)S2(=O)=O	0.6	.	.	-6.4	-6.0
Cc1ccc(S(=O)(=O)N[C@@H]2CC[C@@H](CC(=O)NCCCN(C)C)O[C@H]2CO)cc1	2.3	.	.	6.5	-3.2
O=C(O)CSCC(=O)N(Cc1ccccc1)c1nc(-c2ccccc2)c(-c2ccccc2)s1	1.8	9.4	5.7	1.1	17.2*
COc1cc2c(oc(=O)c3cc(C)cc(OC)c32)c2c(C3OC(C)C(O)C(C)(O)C3O)ccc(O)c12 (stereo not drawn)	6.9	-0.6	.	1.6	18.6*
O=C(CCN1CCCCC1)NCC[C@@H]1CC[C@@H](NS(=O)(=O)c2cccc(F)c2)[C@H](CO)O1	1.2	.	.	-0.8	10.6
O=C(CNc1ccc(Cl)cc1)c1ccc(Br)cc1	2.9	3.6	-2.9	0.4	1.1
CCN(C[C@H]1N[C@@](C)(C(=O)OC)[C@H]2C(=O)N(C)C(=O)[C@@H]12)C(=O)c1ccc(C)cc1	-13.5	2.5	0.5	2.6	0.4
COc1ccc(S(=O)(=O)N(C)C[C@@H]2Oc3cc(C#CC4CCCCC4)ccc3S(=O)(=O)N([C@@H](C)CO)C[C@@H]2C)cc1	-3.9	0.0	.	10.6	1.4
Cc1cc(NS(=O)(=O)c2ccc(NC(=O)CCCC(=O)O)cc2)nc(C)n1	.	17.2	4.8	.	.
CCc1sc(C(=O)Nc2ncccc2O)cc1C	0.8	4.7	76.0*	2.2	0.7
CCC1CCCCN1CCCNC(=O)Cn1cnc2sc(C)c(S(=O)(=O)N3CCC(C)CC3)c2c1=O (stereo not drawn)	4.7	-12.0	1.3	9.4	17.4*
O=C(CNc1ccc(Br)cc1)c1ccc(O)cc1	3.7	16.7	-11.9	-1.4	17.4*
CCCCNC(=O)c1ccc(C#CC(C)(C)C)c(OC(C)=O)c1	2.2	.	.	1.9	5.0
O=C(C[C@@H]1C[C@H]2c3cc(NC(=O)Nc4ccc(C(F)(F)F)cc4)ccc3O[C@H]2[C@H](CO)O1)NCc1ccc2c(c1)OCO2	-1.8	.	.	-2.6	26.9*
C[C@H]1CN([C@@H](C)CO)C(=O)Cc2cc(NS(=O)(=O)c3ccc(F)cc3)ccc2O[C@H]1CN(C)CC1CCCCC1	5.3	.	.	-0.4	16.6*
CCc1sc(C(=O)Nc2ncccc2C)cc1C	2.0	11.0	4.9	1.7	0.3
O=C(c1ccc2c(c1)OCO2)N1CC(=O)N2[C@@H](CO)[C@@H](c3ccc(C#CCC4CCCC4)cc3)[C@@H]2C1	-3.1	.	.	2.5	10.8
Cc1nc(N)nc(N)c1CCCc1ccc(Cl)c(Cl)c1	.	2.0	-3.3	4.8	15.0*
C/C(=N\Nc1ccc(C(=O)O)cc1)c1ccc(Cl)s1	-0.6	8.4	4.6	-1.6	23.4*
COC(=O)C1=C(C)Nc2c(c(=O)n(C)c(=O)n2C)C1c1cccc(O)c1 (stereo not drawn)	.	0.3	3.8	5.2	20.3*
Cc1ccc2nc3c(cc(C(=O)NCc4ccco4)c(=N)n3C3CCCC3)c(=O)n2c1	-90.0	4.8	-44.2	-3.5	-2.0
CC(C)(C)c1ccc(C(=O)NC(=S)NCc2ccco2)cc1	-3.6	10.2	10.2	2.5	-1.2
CC(/C=C1\SC(=S)N(CCCC(=O)Nc2ccc(C(=O)O)c(O)c2)C1=O)=C\c1ccccc1	.	.	6.9	.	.
